Pf Dd2 growth: qHTS Primary assay for Inhibitors of Plasmodium falciparum Dd2 growth in vitro; P. falciparum Dd2 growth, SYBR Green, 72 h; AID 1347417, 2020; Potency, µM (titrated, usually from 28.9 µM), without a hit: top-dose activity, negative = inhibition, hits mostly inhibitors; actives 4.3% (n = 120,000); active = well fitted inhibition curve with a large enough effect;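 note: plate controls were DMSO vehicle for no effect and reference drug for full effect; nearly all actives have a fitted effect of over 65% in size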
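Infected erythrocytes (Dd2, 0.3% parasitemia, 2.5% hematocrit final) are added to compound in RPMI-1640/Albumax II medium, grown 72 h at 37C in low oxygen, then lysed with saponin/Triton-X containing SYBR Green and read by fluorescence.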
The depositor's hits bear a star; i = inactive; [ ] = another dose, or the depositor's remark. Many of the other results were omitted from the sample, so hits are more common in it than they were. Potency is the fitted concentration of half-maximal effect.

SMILES	Pf Dd2 growth
O=C(Cn1nc2n(c1=O)CCCC2)N1CCN(c2ccccc2F)CC1	-17%
COCc1nn(CC(=O)N(C)Cc2nccs2)c(=O)n1-c1ccccc1	-10%
O=C1CCN(Cc2cccc(F)c2)CCCCCCN1	-19%
COc1ccc(NC(=O)N2CCc3nc4cc[nH]n4c(=O)c3C2)cc1	25%[5.79 µM]
Cc1ccc(CNS(=O)(=O)c2c(C(=O)N3CCC(C)CC3)c(C)n(C)c2C)cc1	12%
CCC1=Nc2cc(C(=O)NC(C)c3ccccc3)ccc2Sc2ccc(Cl)cc21 (stereo not drawn)	8.9µM*
CCCNC(=O)CN1CN(c2ccccc2)C2(CCN(C(=O)Nc3ccc(CC)cc3)CC2)C1=O	-17%
COc1ccccc1Nc1sc(C(=O)c2ccc(F)cc2)c(N)c1S(=O)(=O)c1ccc(C)cc1	-29%
COc1ccccc1C(=O)N1CCC(CCOc2ccncc2)C1 (stereo not drawn)	8%
O=C1NCCC[C@@H]1NC(=O)[C@H]1CN(C(=O)c2cccc(F)c2)CCN1C(=O)c1cncnc1	-4%
COc1ccc(CN2CC[C@@H]3CN(S(C)(=O)=O)[C@@H]3C2)cc1C	i
OCC1CN(Cc2ccc(Cl)cc2)CC12CCNCC2 (stereo not drawn)	i
CCn1cc(-c2ccc(Cl)cc2)cc1C(=O)NCc1ccncc1	i
O=C(NCc1ccc2c(c1)OCO2)c1nc(-c2ccc(Cl)cc2Cl)c2ccccn12	i
O=C(Nc1ccccc1)C1CC(c2ccccc2)CN(C(=O)NCc2ccccc2)C1 (stereo not drawn)	i
CCCNc1cc(N2CCC(CCC(=O)Nc3cc(C)ccc3OC)CC2)ncn1	-29%
COc1ccc(C(=O)N2CCN(C(=O)c3nnn4c3COC(c3ccccc3)C4)CC2)cc1F (stereo not drawn)	-7%
CN(C)C(=O)c1cc(-c2ccc(S(C)(=O)=O)cc2)nc2c1cnn2C	18%
Cc1cccc(C)c1NC(=O)CSc1nc2ccccc2c2nc(CCc3c(C)n[nH]c3C)nn12	21%
CC1=C[C@@H](CNC(=O)CC(C)(C)CC(=O)O)[C@H](C(C)C)C[C@H]1Cc1nc2ccc(C)cc2[nH]1	8.9µM*
CCCN(C(=O)CCn1cnc2onc(-c3ccc(F)cc3)c2c1=O)c1ccccc1C	19%
O=C(c1cccc(F)c1)N1CCOc2ccc(CN3CCc4ccccc4C3)cc2C1	7.9µM*
COCCN1CCNc2cc(Nc3cccc(OC)c3)ncc2C1	i
COc1ccc(CN2C(=O)O[C@@H]3CN(Cc4nc[nH]c4C)C[C@@H]32)cc1OC	6%
O=C([C@@H]1C[C@H](Oc2ccccc2)CN1C(=O)CN1CCOCC1)N1CCOCC1	6%
SMILES	Pf Dd2 growth
Cc1ccccc1Oc1c(CCC(=O)N2CCSCC2)c(C)nn1-c1ccc(F)cc1	i
COc1ccc(-c2noc(N3CCC(C(=O)N(C)c4cc(Cl)ccc4OC)CC3)n2)cc1	10µM*
COc1ccccc1CNC(=O)c1cnn(-c2ccc(F)cc2F)c1C1CCN(C(=O)OC(C)(C)C)CC1	10µM*
COCCNC(=O)[C@@H]1C[C@@H](c2ccc(F)cc2)N([S+](=O)([O-])c2cccnc2)C1	-3%[44.1 µM]
COc1ccc(-c2cnc([C@@H]3COCCN3Cc3ccccc3)[nH]2)cc1	10µM*
COc1ccc(-c2nc3n(n2)C(c2ccccc2)C(C(=O)Nc2cccnc2)=C(C)N3)cc1 (stereo not drawn)	-4%
O=C(Nc1ccc(Cl)cc1)c1ccc2c(c1)N(Cc1ccccc1)CCS2	4.5µM*
CC(=O)N1C[C@@H]2CCCN3CCC[C@@H]([C@H]23)[C@H]1CCCC(=O)N(C)C	5%
O=C(NC1CC(c2nnc(CO)n2C2CC2)C1)c1n[nH]c2c1COCC2 (stereo not drawn)	-14%
O=C1c2cc(N3CCOCC3)nc(-c3ccccc3Oc3ccccc3)c2CN1C1COC1	71%
CN(C)CCNC(=O)c1nc(-c2ccc(N3CCN(C)CC3)cc2)cc2c1ccn2C	11µM*
COc1ccc(-c2ccc3nc(-c4ccc(SC)cc4)oc3c2)c(OC)c1OC	i
O=c1[nH]c(C2CCN(Cc3cccs3)CC2)nc2ccc(F)cc12	-6%
O=C(O)C1CCc2nnc(C3CCN(C(=O)c4ccc(F)cc4)C3)n21 (stereo not drawn)	10%
COc1cc2c(cc1OC)C(CNC(=O)c1ccccc1Cl)N(C(=O)Nc1ccccc1F)CC2 (stereo not drawn)	-3%
CNC(=O)[C@@H]1CN(C(=O)Cc2ccc(OC)c(OC)c2)C[C@H]1COC	-11%
O=C(NCCn1cc(SCc2ccccc2Cl)c2ccccc21)c1cccs1	11µM*
COc1ccc(-c2nc(CN3CCC(C(=O)NCCc4ccccc4)CC3)c(C)o2)cc1OC	i
O=C(Cn1cccc1-c1nc(-c2ccccc2)no1)Nc1ccccc1Cl	13%
Cn1ccnc1CN1C(=O)CO[C@H](c2ccc(NC(=O)CC(C)(C)C)cc2)[C@H]1CO	-19%[44.1 µM]
CC(C)N1C(=O)C2(CCCCC2)C1C(=O)N1CCOCC1 (stereo not drawn)	14%
COc1cccc(C2C(C(=O)Nc3ccc(Cl)cc3)=C(C)Nc3nc4ccccc4n32)c1 (stereo not drawn)	-22%
CCCNC(=O)N(C1CCOCC1)C1CCN(C(=O)c2ccsc2)CC1	4%
Cc1ccc(NC(=O)CC2CCOCC2)cc1F	8%
CCOc1cc(CNc2ccc(O)cc2)cc(Cl)c1OCc1ccccc1	13µM*
SMILES	Pf Dd2 growth
COc1ccc(-c2cc(-c3ccncc3)cn3cncc23)cc1	10µM*
CN(C)C[C@@H]1CN(C)C[C@H]1NC(=O)c1ccc(Cn2ccnc2)o1	-6%
Cc1ccccc1NC(=O)CN1C(=O)C(c2ccccc2)=NC12CCCCCC2	i
COc1cccc(C(=O)Nc2ccccc2-c2nc3ccccc3s2)c1	i
COc1cccc(C2CC(=O)Nc3cc4c(cc32)OCO4)c1OC(C)C (stereo not drawn)	12%
NC(=O)c1cccc(CN2CCC3(CC2)CC(Cc2ccccc2)=NO3)c1	-4%
CN(C)S(=O)(=O)N1CCCN(S(=O)(=O)c2ccccc2)CCC(=O)NCC1	-2%
C#CCN(C)CC[C@@H]1CC[C@H](O)[C@@H](C(=O)N(C)Cc2ccccc2)O1	-12%[44.1 µM]
COc1ccc(NC(C)=O)cc1NC(=O)C[C@H]1NC(=O)c2ccccc2NC1=O	-6%
Fc1cccc(-c2noc(-c3nc(-c4ccncc4)no3)n2)c1	-23%
CNC(=O)CCn1ncc2cc(OCc3ccccc3-c3ccsc3)ccc21	6.3µM*
Cc1ccc(-c2ccc3nnc(CNC(=O)CSc4ccncc4)n3n2)cc1	-7%
Cn1cc(-c2ccncc2)cc1C(=O)NC1CCN(Cc2ccccc2)CC1	5µM*
CCn1ncc(N2CCCC(CC(=O)N3CCN(c4ccccc4)CC3)C2)cc1=O (stereo not drawn)	-15%
C=Cc1ccc(CSc2nc(-c3ccc(OC)cc3)nc3c2Cc2c(CO)cnc(C)c2O3)cc1	3.2µM*
Cc1nnc([C@H]2CCN(Cc3ccco3)C2)o1	7%[44.1 µM]

Compound activity from PubChem.
